Shown are actives, neighbours in structure and some others; about 3.5% of the full set was active somewhere.
UGM FP inh: M. tuberculosis UGM enzyme inhibitors, primary screen, biochemical, fluorescence polarization, single point. UDP-galactopyranose mutase (Mycobacterium tuberculosis (strain ATCC 25618 / H37Rv)), …. purified UGM, fluorescence polarization probe displacement. inhibition, % at 10 µM. 320,000 tested, 0.06% active. AID 504406, 2011; in the data active = inhibition above about 10%, passing the limit was not always enough
FBA Mtb inh: Mtb FBA enzyme inhibitors, primary screen, biochemical, fluorescence, strain H37Rv. Fructose-bisphosphate aldolase (Mycobacterium tuberculosis (strain ATCC 25618 / H37Rv)), …. purified M. tuberculosis FBA, fluorescence read-out. inhibition, % at 1 µM. 360,000 tested, 2.3% active
Target sequence (P9WQA3 whole entry, looked up): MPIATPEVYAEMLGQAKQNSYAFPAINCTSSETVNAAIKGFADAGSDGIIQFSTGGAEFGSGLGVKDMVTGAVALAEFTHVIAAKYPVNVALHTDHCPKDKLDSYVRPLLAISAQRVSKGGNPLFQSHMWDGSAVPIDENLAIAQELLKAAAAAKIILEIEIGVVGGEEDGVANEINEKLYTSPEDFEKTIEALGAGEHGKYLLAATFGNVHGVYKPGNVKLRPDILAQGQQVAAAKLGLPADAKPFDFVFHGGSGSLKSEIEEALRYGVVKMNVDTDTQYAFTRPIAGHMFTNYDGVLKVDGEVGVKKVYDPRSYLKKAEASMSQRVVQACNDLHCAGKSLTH
Rv3671c inh: Rv3671c serine protease inhibitors, primary screen, biochemical, fluorescence polarization, M. tuberculosis H37Rv | P9WHR9 | 320,000 tested, 0.048% active | inhibition, % at 5.96 µM; in the data active = inhibition above about 38%;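 note: extracellular domain of Rv3671c used as enzyme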
GDH-TPI counter-1: GDH-TPI coupling enzyme inhibitors, primary screen, artefact control for M. tuberculosis FBA inhibitor project, biochemical, absorbance, full deck; 360,000 tested, 1.2% active; inhibition, % at 4.8 µM; GDH-TPI coupled enzyme counterscreen, NADH absorbance; in the data active = inhibition above about 30%
Mtb bLac sens: beta-lactam sensitization of Mtb H37Rv, H37Rv; 330,000 tested, 0.27% active; inhibition, % at 25 µM; M. tuberculosis H37Rv growth with meropenem, percent inhibition; call rule not given here;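 note: growth measured after seven days incubation then overnight dye step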
Mtb FBA confirm: M. tuberculosis aldolase blockers, biochemical, fluorescence, strain H37Rv, confirmation; shares compounds with FBA Mtb inh; purified M. tuberculosis FBA, fluorescence read-out; inhibition, % at 1 µM; 5,600 tested, 78% active
GDH-TPI counter-2: GDH-TPI coupling enzyme inhibitors, artefact control for M. tuberculosis FBA inhibitor project, biochemical, fluorescence, high throughput. shares compounds with FBA Mtb inh. GDH-TPI coupled enzyme counterscreen. inhibition, % at 1 µM. 5,600 tested, 81% active; in the data active = inhibition above about 10%
GDH-TPI DR: GDH-TPI coupling enzyme inhibitors, dose response, artefact control for M. tuberculosis FBA inhibitor project, biochemical, fluorescence, IC50; GDH-TPI coupled enzyme assay, artifact counterscreen; 170 tested, 79% active; AID 652145, 2013; IC50, µM; shares compounds with FBA Mtb inh; call rule not given here
Of the large screens only hits and unclear results are named; the others gave an inactive call (follow-up assays come after a bar, where shown). Cut-off read from the data, not from the text of the source, unless noted: active = inhibition above about 27%; inactive = the rest.

CS(=O)(=O)c1nc(-c2ccc(Br)cc2)cc(-c2ccccc2)c1C#N	none
O=C(Nc1nc(-c2ccccc2)cs1)c1ccc2c(c1)S(=O)(=O)c1ccccc1C2=O	FBA Mtb inh 84 | Mtb FBA confirm active | GDH-TPI counter-2 158
Cc1ccc(S(=O)(=O)Nc2cccc(C(=O)NCc3ccc(S(N)(=O)=O)cc3)c2)cc1	FBA Mtb inh 27 | Mtb FBA confirm 156 | GDH-TPI counter-2 128
CCCCNc1c(-c2ccc(SC(C)CC)c(OC)c2)nc2ccc(C)cn12 (stereo not given)	FBA Mtb inh 47.6 | Mtb FBA confirm 35.3 | GDH-TPI counter-2 26.6
O=C(CSc1ccc(-c2ccc(Cl)cc2)nn1)NC1CCCC1	none
Fc1cccc(NC(=S)NNc2c3ccccc3nc3ccccc23)c1	FBA Mtb inh 50 (no result: UGM FP inh, Rv3671c inh, Mtb bLac sens) | Mtb FBA confirm 187 | GDH-TPI counter-2 132
COc1ccc(CCn2c(-c3ccccc3)nc3c(c(=O)c4ccccc4n3C)c2=O)cc1	none (no result: FBA Mtb inh, GDH-TPI counter-1)
COc1cc(/C=C2/S/C(=N/S(=O)(=O)c3ccccc3)NC2=O)c([N+](=O)[O-])cc1OC	none
N#Cc1nc(-c2ccc(OCc3ccccc3)cc2)oc1NCCN1CCOCC1	none (no result: FBA Mtb inh, GDH-TPI counter-1)
CCCC[C@H]1COCCS(=O)(=O)N1Cc1cccc([N+](=O)[O-])c1	none
Cc1ccc(-c2nc3ncccc3o2)cc1NC(=O)C(C)(C)C	FBA Mtb inh 29.7 | Mtb FBA confirm inactive | GDH-TPI counter-2 22.4
O=C(NCCc1ccccc1)c1ccc2[nH]c(=O)c(=O)[nH]c2c1	FBA Mtb inh 32.5 | Mtb FBA confirm 32.5 | GDH-TPI counter-2 18.6
COc1cccc(C(O)c2ncc(-c3cccc4ccccc34)[nH]2)c1 (stereo not given)	FBA Mtb inh 48 (no result: UGM FP inh, Rv3671c inh, Mtb bLac sens) | Mtb FBA confirm 56 | GDH-TPI counter-2 47
C=C(C)CN(CC)C(=O)CCc1nnc(CCc2c[nH]c3ccccc23)o1	none
O=C(N1CCN(c2cccc(Cl)c2)CC1)C1(S(=O)(=O)c2ccc(Cl)cc2)CC1	none
Cn1c(=O)c2c(nc(NCc3ccc4c(c3)OCO4)n2C)n(C)c1=O	none
CCCCn1c(NC(=O)c2ccco2)c(S(=O)(=O)c2ccc(C)cc2)c2nc3ccccc3nc21	FBA Mtb inh 95.6 (no result: UGM FP inh, Rv3671c inh, Mtb bLac sens) | Mtb FBA confirm 72.8 | GDH-TPI counter-2 46.7
Cn1nc(-c2ccc(Cl)cc2)c2cc(C(=O)NCCCN3CCOCC3)sc21	FBA Mtb inh 29.3 | Mtb FBA confirm 67.3 | GDH-TPI counter-2 55.8
CCOC(=O)Cc1cc(=O)n2[nH]c(C)c(-c3ccccc3)c2n1	FBA Mtb inh 39 | Mtb FBA confirm 96 | GDH-TPI counter-2 77
N#Cc1c(-c2ccccc2)cc(-c2ccccc2)[nH]c1=O	none
COc1ccccc1-c1cc(-c2ccc(O)cc2)nc(N)c1C#N	FBA Mtb inh 66 | Mtb FBA confirm 140 | GDH-TPI counter-2 109
CC(C)(C)C(=O)CSc1ncccn1	none
CCn1c(=O)c2cc(C(=O)N(C)c3ccccc3F)sc2c2ccccc21	none (no result: Mtb bLac sens)
Cc1ccc2c(n1)sc1c(-c3ccccc3)c(C#N)c(N)nc12	FBA Mtb inh 69 | Mtb FBA confirm 163 | GDH-TPI counter-2 168
CC1(C(=O)NC2CCCC2)CCC(=O)N1CCc1c[nH]c2ccccc12 (stereo not given)	none (no result: UGM FP inh, Rv3671c inh, GDH-TPI counter-1, Mtb bLac sens)
Cc1ccc2nc(-c3cccc(N)c3)oc2c1	FBA Mtb inh 92.7 | Mtb FBA confirm inactive | GDH-TPI counter-2 inactive | GDH-TPI DR 0.953
Cc1c(C(=O)Nc2cc(F)cc(F)c2)cnn1-c1ccccc1	none
CCCN1C(=O)c2ccccc2NC1c1cc(OC)c(OC)c(OC)c1 (stereo not given)	FBA Mtb inh 71 | Mtb FBA confirm 137 | GDH-TPI counter-2 114
CCCCCn1c(NC(=O)c2ccco2)c(S(=O)(=O)c2ccc(C)cc2)c2nc3ccccc3nc21	FBA Mtb inh 96.3 | Mtb FBA confirm 30.4 | GDH-TPI counter-2 21.3
O=C(Nc1ccc2c(c1)OCO2)c1cnc2n(c1=O)CCS2	none
CC(NC(=O)c1ccco1)C1CCCO1 (stereo not given)	none
Cc1ccc(NS(=O)(=O)c2c(C(=O)N3CCCCCC3)c(C)n(C)c2C)c(Cl)c1	none
Cn1c(=O)c2cc(NC(=S)NC3CCCCC3)ccc2n1C/C=C/c1ccccc1	none (no result: UGM FP inh, Rv3671c inh, Mtb bLac sens)
COc1ccc(-c2nc3c(c(=O)[nH]c(=O)n3Cc3ccccc3)n2CCO)cc1	FBA Mtb inh 39 | Mtb FBA confirm 170 | GDH-TPI counter-2 143
CCCCCn1c(=N)c(S(=O)(=O)c2ccc(Br)cc2)cc2c(=O)n3cccc(C)c3nc21	none
CN(Cc1ccccc1)C(=S)Nc1ccc(OC(F)F)cc1	none
CC(C)(C)[C@@H]1COC(=O)[C@@H](Cc2ccc(F)cc2)C/C=C\C[C@H](CC(=O)N(CCO)Cc2ccccc2)C(=O)N1	none
CCOC(=O)c1[nH]c2ccc(OC)cc2c1C(SCC(=O)O)c1ccc(C(F)(F)F)cc1 (stereo not given)	FBA Mtb inh 55.0 | Mtb FBA confirm 131.6 | GDH-TPI counter-2 84.7
COC(=O)c1ccc(C(=O)OC)c(NC(=O)CCC(=O)O)c1	FBA Mtb inh 28 | Mtb FBA confirm 33 | GDH-TPI counter-2 23
OC1CNc2c(ccc3ccccc23)C1 (stereo not given)	FBA Mtb inh 101 (no result: UGM FP inh, Rv3671c inh, Mtb bLac sens) | Mtb FBA confirm 175 | GDH-TPI counter-2 154
O=C(Nc1c2ccccc2nc2ccccc12)C(Cl)(Cl)Cl	FBA Mtb inh 90.1 | Mtb FBA confirm inactive | GDH-TPI counter-2 inactive
CCOc1ccc2oc(C(=O)OCC(=O)N3CC(C)OC(C)C3)c(C)c2c1 (stereo not given)	FBA Mtb inh 45.8 | Mtb FBA confirm active | GDH-TPI counter-2 active
CCc1c(C)nc2ncnn2c1N1CCCC(C(=O)Nc2cc(F)ccc2C)C1 (stereo not given)	FBA Mtb inh 28.4 | Mtb FBA confirm inactive | GDH-TPI counter-2 inactive
COc1ccc(C2CC(c3cccs3)=NN2C(=O)CN2CCCCC2)cc1 (stereo not given)	none
CC(=O)Nc1ccc2nc(-c3cccn3C)[nH]c2c1	none
CC1=C(C#N)C(/C=N/OCc2ccc(Cl)cc2)CC(=O)N1 (stereo not given)	FBA Mtb inh 35.2 | Mtb FBA confirm inactive | GDH-TPI counter-2 17.3
CCn1c(=O)c(-c2ccccc2)c(O)c2ccccc21	none
C[C@H](O)C(=O)C1=Nc2c(nc(N)[nH]c2=O)NC1	FBA Mtb inh 27.0 | Mtb FBA confirm 40.8 | GDH-TPI counter-2 33.1
COc1ccc(CCNc2oc(-c3ccccc3OC)nc2C#N)cc1OC	FBA Mtb inh 86 | Mtb FBA confirm 96 | GDH-TPI counter-2 70
O=c1c2c(nc3cc(-c4ccc(Br)cc4)[nH]n13)CCCC2	none
